Reference: PubChem BioAssay (Tox21)
Results filed as inconclusive are left out. The source made the active and inactive calls. Unless noted, calls follow the shape of the full dose curve.

Key:
[1] = Nuclear factor erythroid 2-related factor 2/antioxidant responsive element (Nrf2/ARE) small molecule agonists: luciferase reporter gene qHTS assay in human keratinocytes (AID 1919969); also: nearly all actives have a fitted effect of over 35% in size; also: potency is read from the fitted curve at half-maximal effect
[2] = biological target: KiSS-1 receptor (Homo sapiens) (UniProt Q969F8); experiment: Human kisspeptin (KISS1R) small molecule agonists, calcium flux assay in KISS1R-HEK293 cells (AID 1920064; active = well fitted activation curve with a large enough effect in the repeat runs)
KiSS-1 receptor (Homo sapiens), sequence (Q969F8 whole entry, looked up): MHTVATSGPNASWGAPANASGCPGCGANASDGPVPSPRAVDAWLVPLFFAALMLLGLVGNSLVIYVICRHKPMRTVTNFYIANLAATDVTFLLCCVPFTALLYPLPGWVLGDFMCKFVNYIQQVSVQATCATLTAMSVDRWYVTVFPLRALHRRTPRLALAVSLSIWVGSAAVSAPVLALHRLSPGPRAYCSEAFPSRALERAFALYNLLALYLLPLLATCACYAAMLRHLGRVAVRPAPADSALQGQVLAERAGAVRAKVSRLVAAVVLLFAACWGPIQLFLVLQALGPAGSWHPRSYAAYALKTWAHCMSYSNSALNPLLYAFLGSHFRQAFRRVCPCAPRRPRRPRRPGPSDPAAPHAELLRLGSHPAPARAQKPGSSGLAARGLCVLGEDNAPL
Method in brief: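 Agonist activity is monitored as intracellular calcium rise in engineered HEK293 cells carrying human KISS1R. Cells are dye-loaded for 1 h at 37 C before compound addition, and fluorescence is recorded for 3 min.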

[3] = G protein-coupled receptor (GPCR) small molecule agonists, calcium flux assay: HEK293 wild type cell line counter screen (AID 1920065)
Method in brief: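 Seed cells, incubate 18 h (37 C, 5% CO2); add calcium dye, 1 h at 37 C; pin-transfer compounds, ATP control or DMSO; read fluorescence 480/540 nm each second for 3 min.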

[4] = p53 small molecule agonists, cell-based qHTS assay with rat liver microsomes (AID 1963578)
Method in brief: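 With rat liver microsomes and NADPH present (0.5 mg/mL final each), p53RE-bla cells are treated with compound for 16 h at 37 C. LiveBLAzer detection mixture is then applied for 2 h at room temperature in the dark.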

[5] = p53 small molecule agonists, cell-based qHTS assay with rat liver microsomes: qHTS cell viability counter screen (AID 1963580); also: nearly all actives have a fitted effect of over 45% in size; also: potency is read from the fitted curve at half-maximal effect
Method in brief: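 Cytotoxicity counter screen: intracellular ATP read by CellTiter-Glo luminescence in the p53 reporter wells. HCT-116 p53RE-bla cells were treated for 16 h at 37 C alongside rat liver microsomes and NADPH, each 0.5 mg/mL final.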

[6] = biological target: 5-hydroxytryptamine receptor 2A (Homo sapiens) (UniProt P28223); experiment: 5-hydroxytryptamine receptor 2A (HTR2A) small molecule antagonists, cell-based qHTS assay (AID 1963586); also: nearly all actives have a fitted effect of over 45% in size; also: potency is read from the fitted curve at half-maximal effect
5-hydroxytryptamine receptor 2A (Homo sapiens), sequence (P28223 whole entry, looked up): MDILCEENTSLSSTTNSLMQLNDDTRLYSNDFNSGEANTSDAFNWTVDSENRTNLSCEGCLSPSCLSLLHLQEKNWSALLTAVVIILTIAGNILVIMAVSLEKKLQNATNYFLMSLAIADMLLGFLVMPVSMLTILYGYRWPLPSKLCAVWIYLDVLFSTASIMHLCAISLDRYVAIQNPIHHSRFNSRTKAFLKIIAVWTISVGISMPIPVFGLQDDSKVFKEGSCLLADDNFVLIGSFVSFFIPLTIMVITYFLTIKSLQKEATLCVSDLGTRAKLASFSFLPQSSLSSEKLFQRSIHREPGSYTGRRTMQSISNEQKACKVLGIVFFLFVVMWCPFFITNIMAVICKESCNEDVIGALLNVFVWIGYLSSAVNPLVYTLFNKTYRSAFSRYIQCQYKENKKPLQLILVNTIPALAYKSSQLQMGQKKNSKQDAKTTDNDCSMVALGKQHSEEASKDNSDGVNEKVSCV
Method in brief: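 CHO cells stably expressing human HTR2A were plated for 18 h at 37 C, then loaded with calcium dye for 1 h. Compounds were preincubated 5 min at room temperature before DOI (4 nM solution) was added. Kinetic fluorescence was read for 3 min.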

[7] = biological target: 5-hydroxytryptamine receptor 2A (Homo sapiens) (UniProt P28223); experiment: 5-hydroxytryptamine receptor 2A (HTR2A) small molecule agonists, cell-based qHTS assay (AID 1963587); also: nearly all actives have a fitted effect of over 30% in size
Method in brief: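 Kinetic calcium-flux fluorescence (2 min, 1 sec intervals) after compound addition in agonist mode. HTR2A-CHO cells were cultured 18 h, then dye-loaded 1 h at 37 C.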

[8] = biological target: Muscarinic acetylcholine receptor M1 (Homo sapiens) (UniProt P11229); experiment: Cholinergic receptor muscarinic 1 (CHRM1) small molecule antagonists, cell-based qHTS assay (AID 1963588); also: nearly all actives have a fitted effect of over 40% in size; also: potency is read from the fitted curve at half-maximal effect
Muscarinic acetylcholine receptor M1 (Homo sapiens), sequence (P11229 whole entry, looked up): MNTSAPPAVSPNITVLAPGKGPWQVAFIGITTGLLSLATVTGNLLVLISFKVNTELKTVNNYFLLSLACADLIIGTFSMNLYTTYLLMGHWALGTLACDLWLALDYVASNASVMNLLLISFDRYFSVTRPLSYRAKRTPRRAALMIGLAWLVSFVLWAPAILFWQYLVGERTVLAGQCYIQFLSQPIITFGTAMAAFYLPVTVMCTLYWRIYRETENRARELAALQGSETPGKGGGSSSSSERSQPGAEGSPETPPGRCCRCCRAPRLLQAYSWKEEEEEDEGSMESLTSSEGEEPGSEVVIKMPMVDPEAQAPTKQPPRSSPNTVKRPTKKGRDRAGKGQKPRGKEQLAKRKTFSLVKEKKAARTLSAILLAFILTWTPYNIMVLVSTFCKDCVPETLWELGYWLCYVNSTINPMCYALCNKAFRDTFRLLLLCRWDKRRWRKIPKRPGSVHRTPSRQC
Method in brief: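 Compounds were tested at 15 concentrations in three independent runs. Dye-loaded CHRM1-CHO cells were exposed 5 min at room temperature before stimulation by acetylcholine added at 50nM. Intracellular calcium was read kinetically on FDSS for 3 min.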

[9] = biological target: Muscarinic acetylcholine receptor M1 (Homo sapiens) (UniProt P11229); experiment: Cholinergic receptor muscarinic 1 (CHRM1) small molecule agonists, cell-based qHTS assay (AID 1963589); also: nearly all actives have a fitted effect of over 35% in size
Method in brief: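 Cells were plated and incubated 18 h at 37 C/5% CO2, loaded with calcium dye for 1 h at 37 C, then treated with compounds in DMSO. Fluorescence was recorded kinetically at 1 sec intervals.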

[10] = biological target: Beta-2 adrenergic receptor (Homo sapiens) (UniProt P07550); experiment: Adrenergic beta2 receptor (ADRB2) small molecule antagonists, cell-based qHTS assay (AID 1963592); also: nearly all actives have a fitted effect of over 50% in size; also: potency is read from the fitted curve at half-maximal effect
Beta-2 adrenergic receptor (Homo sapiens), sequence (P07550 whole entry, looked up): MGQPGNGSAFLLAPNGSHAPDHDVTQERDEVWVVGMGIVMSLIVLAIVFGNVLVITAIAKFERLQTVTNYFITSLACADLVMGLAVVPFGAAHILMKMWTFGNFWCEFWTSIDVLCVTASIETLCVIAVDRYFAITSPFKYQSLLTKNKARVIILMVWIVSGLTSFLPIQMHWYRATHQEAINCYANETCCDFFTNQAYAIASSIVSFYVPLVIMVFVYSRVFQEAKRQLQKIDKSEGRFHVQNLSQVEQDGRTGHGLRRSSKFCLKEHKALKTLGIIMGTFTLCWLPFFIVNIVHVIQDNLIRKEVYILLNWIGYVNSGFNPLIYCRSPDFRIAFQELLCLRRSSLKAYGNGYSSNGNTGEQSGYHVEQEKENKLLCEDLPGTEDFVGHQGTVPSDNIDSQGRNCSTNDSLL
Method in brief: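 Assay format: CHO-ADRB2 cells, 18-20hr seeding at 37C/5% CO2, then compound plus 1nM isoproterenol agonist mix for 0.5hr RT. Homogeneous time-resolved fluorescence cAMP detection after 1hr, expressed as 665/615 nm ratio.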

[11] = biological target: D(2) dopamine receptor (Homo sapiens) (UniProt P14416); experiment: Dopamine D2 receptor (DRD2) small molecule agonists, cell-based qHTS assay (AID 1963594); also: nearly all actives have a fitted effect of over 35% in size
D(2) dopamine receptor (Homo sapiens), sequence (P14416 whole entry, looked up): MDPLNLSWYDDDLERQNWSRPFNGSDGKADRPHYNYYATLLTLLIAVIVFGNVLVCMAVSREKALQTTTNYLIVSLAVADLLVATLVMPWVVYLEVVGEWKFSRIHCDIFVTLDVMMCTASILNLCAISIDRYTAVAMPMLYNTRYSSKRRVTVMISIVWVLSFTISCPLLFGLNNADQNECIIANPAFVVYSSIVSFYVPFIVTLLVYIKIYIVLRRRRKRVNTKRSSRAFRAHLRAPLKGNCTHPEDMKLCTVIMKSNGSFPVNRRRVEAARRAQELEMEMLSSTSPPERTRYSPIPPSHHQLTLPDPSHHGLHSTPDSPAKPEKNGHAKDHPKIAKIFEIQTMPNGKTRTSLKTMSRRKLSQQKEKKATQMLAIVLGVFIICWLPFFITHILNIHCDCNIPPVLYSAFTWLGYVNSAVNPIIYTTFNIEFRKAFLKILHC
Method in brief: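 cAMP accumulation in DRD2-HEK293 cells measured by HTRF after 1 h detection; compounds added 10 min before NKH477 (200nM […]) forskolin-analogue stimulation, 30 min at room temperature, with Ro20-1724 present at 0.1 mM final.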

[12] = biological target: D(2) dopamine receptor (Homo sapiens) (UniProt P14416); experiment: Dopamine D2 receptor (DRD2) small molecule antagonists, cell-based qHTS assay (AID 1963595; active = well fitted inhibition curve with a large enough effect in the signal ratio in the repeat runs, with a control signal flat; the % refers to the signal ratio; also: potency is read from the fitted curve at half-maximal effect)
Method in brief: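 HTRF cAMP read-out at 665 and 620 nm emission (340 nm excitation). Antagonist mode: compounds were tested against 12 nM quinpirole in DRD2-HEK293 cells, with 200 nM NKH477 raising cAMP and 0.1 mM Ro20-1724 blocking its breakdown.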

[13] = p53 small molecule agonists, cell-based qHTS assay: qHTS cell viability counter screen (AID 1963581); also: nearly all actives have a fitted effect of over 45% in size; also: potency is read from the fitted curve at half-maximal effect
Method in brief: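 Viability was counter-screened in parallel with the p53 agonist reporter by measuring intracellular ATP luminescence in the same HCT-116 p53RE-bla wells after 16 h compound treatment at 37 C.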

[14] = cAMP Responsive Elements (CRE) small molecule agonists, cell-based qHTS assay (AID 1963590)
Method in brief: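 Cells carrying a CRE-driven beta-lactamase reporter (HEK 293T) are seeded, incubated overnight (18 h), and treated with test compounds for 3 h at 37 C; reporter activity is then detected with a FRET substrate after 2 h at room temperature.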

[15] = p53 small molecule agonists, cell-based qHTS assay with human liver microsomes (AID 1963577);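 also: p53 response element beta-lactamase reporter cells with liver microsomes plus NADPH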
Method in brief: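 16 h, 37 C exposure of p53RE-bla cells to compounds with human liver microsomes and NADPH (0.5 mg/mL final each); detection via LiveBLAzer mixture, 2 h dark at room temperature.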

[16] = p53 small molecule agonists, cell-based qHTS assay with human liver microsomes: qHTS cell viability counter screen (AID 1963579); also: nearly all actives have a fitted effect of over 45% in size; also: potency is read from the fitted curve at half-maximal effect
Method in brief: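 In this multiplexed counter screen, the reporter plates were subsequently treated with CellTiter-Glo so that cell viability, reflected by luminescence, could be recorded for p53RE-bla cells dosed 16 h with compounds under microsomal activation (HLM and NADPH).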

[17] = cAMP Responsive Elements (CRE) small molecule antagonists, cell-based qHTS assay (AID 1963591; active = well fitted inhibition curve with a large enough effect in the signal ratio in the repeat runs, not every such curve was filed as active; the % refers to the signal ratio; also: potency is read from the fitted curve at half-maximal effect)
Method in brief: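 Cells (CRE-bla HEK 293T, DMEM with 10% dialyzed FBS and 25 mM HEPES) are seeded and incubated 18 h. Compounds are added with NKH477 agonist at 0.25 uM final for 3 h, then FRET substrate for 2 h.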

[18] = biological target: Beta-2 adrenergic receptor (Homo sapiens) (UniProt P07550); experiment: Adrenergic beta2 receptor (ADRB2) small molecule agonists, cell-based qHTS assay (AID 1963593);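 also: CHO cells stably overexpressing human ADRB2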
Method in brief: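 CHO cells stably over-expressing ADRB2 were plated overnight at 37C, then dosed with compounds plus a stimulation mix containing 100uM IBMX and 25uM Ro-20-1724 for 0.5hr at room temperature. cAMP was measured by HTRF competition, 1hr.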

[19] = biological target: Gonadotropin-releasing hormone receptor (Homo sapiens) (UniProt P30968); experiment: Human gonadotropin-releasing hormone receptor (GnRHR) small molecule agonists, calcium flux assay in GnRHR-HEK293 cells (AID 1920063); also: nearly all actives have a fitted effect of over 35% in size
Gonadotropin-releasing hormone receptor (Homo sapiens), sequence (P30968 whole entry, looked up): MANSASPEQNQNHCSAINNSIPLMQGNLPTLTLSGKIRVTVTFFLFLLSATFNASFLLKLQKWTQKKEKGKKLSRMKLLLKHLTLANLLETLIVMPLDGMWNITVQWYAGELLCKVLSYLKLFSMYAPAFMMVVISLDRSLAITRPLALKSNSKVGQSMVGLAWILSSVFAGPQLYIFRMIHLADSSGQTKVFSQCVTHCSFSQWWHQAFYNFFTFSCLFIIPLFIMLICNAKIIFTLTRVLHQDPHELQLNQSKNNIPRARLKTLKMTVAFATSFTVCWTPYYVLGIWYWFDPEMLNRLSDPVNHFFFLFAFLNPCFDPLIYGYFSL
Method in brief: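 Agonist activity was measured as intracellular calcium flux in HEK293 cells engineered to stably express human GnRHR. After dye loading for 1 hour at 37 C, compounds in DMSO were added and fluorescence was followed for 3 minutes.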

[20] = p53 small molecule agonists, cell-based qHTS assay (AID 1963582; active = well fitted activation curve with a large enough effect in the signal ratio in the repeat runs, not every such curve was filed as active; the % refers to the signal ratio)
Method in brief: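 Cells carrying a p53-responsive bla reporter are treated with test compounds for 16 h at 37 C; beta-lactamase activity is then detected with LiveBLAzer B/G FRET substrate after 2 h at room temperature.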

Measured: Potency

CN(C)c1ccc(N=Nc2ccccc2C(=O)O)cc1
active: [1] 61.1 µM
not listed: [13] | [14] | [15] | [16] | [17] | [18] | [19] | [20]
inactive: all other assays above

CC(=O)[C@]1(O)Cc2c(O)c3c(c(O)c2[C@@H](O[C@H]2C[C@H](N)[C@H](O)[C@H](C)O2)C1)C(=O)c1ccccc1C3=O
active: [1] 2.66 µM
inactive: [2] | [3] | [13] | [14]

CCN(CC)C(=O)c1cc(S(=O)(=O)Cc2ccccc2)c(N2CCC(c3ccccc3)CC2)cc1N(CC)CCN(C)C
active: [10] 24.1 µM | [12] 21.4 µM
inactive: [1] | [2] | [3] | [15] | [4] | [5] | [13] | [7] | [9] | [11]

CN1CCCN(C(c2ccccc2)c2ccc(Cl)cc2)CC1 (centres undefined)
active: [8] 0.0231 µM
not listed: [2] | [6] | [10] | [12] | [13] | [15] | [19] | [20]
inactive: all other assays above

CC(C)c1nc(CN(C)C(=O)N[C@H](C(=O)N[C@@H](Cc2ccccc2)C[C@H](O)[C@H](Cc2ccccc2)NC(=O)OCc2cncs2)C(C)C)cs1
inactive: [1] | [3] | [16] | [5] | [13] | [10] | [12]

CCCCOC(=O)CO
not listed: [1]
inactive: all other assays above

COc1ccc(C(=O)c2ccc(C)cc2)c(O)c1
not listed: [1] | [14] | [20]
inactive: all other assays above

O=CC=C(c1ccccc1)c1ccccc1
active: [6] 42.4 µM | [17] 24.5 µM
not listed: [1] | [7] | [9] | [12] | [14] | [16] | [20]
inactive: all other assays above

C=C[C@](C)(O)CC[C@@H]1[C@@]2(C)CCCC(C)(C)[C@@H]2CC[C@@]1(C)O
active: [16] 32.4 µM | [5] 45.8 µM | [13] 9.13 µM | [12] 43.3 µM
not listed: [1] | [7] | [10] | [11] | [14] | [18]
inactive: all other assays above

CC[N+](CC)(CC)CCOc1ccc(/C=C/c2ccccc2)cc1
active: [6] 18.3 µM
not listed: [1] | [7] | [8] | [11] | [12] | [13] | [16] | [18]
inactive: all other assays above

CC[C@H]1OC(=O)[C@H](C)[C@@H](O[C@H]2C[C@@](C)(OC)[C@@H](O)[C@H](C)O2)[C@H](C)[C@@H](O[C@@H]2O[C@H](C)C[C@H](N(C)C)[C@H]2O)[C@](C)(O)C[C@@H](C)CN(C)[C@H](C)[C@@H](O)[C@]1(C)O
not listed: [1] | [6] | [7] | [8] | [9] | [10] | [17] | [20]
inactive: all other assays above

CC1CN(c2ccccc2)NC1=O (centres undefined)
not listed: [1] | [10] | [12] | [16]
inactive: all other assays above

CC(=O)Oc1ccc([N+](=O)[O-])cc1CCl
not listed: [1] | [6] | [10]
inactive: all other assays above

CCOC(=O)[C@@H](C)Oc1ccc(Oc2nc3ccc(Cl)cc3o2)cc1
not listed: [1] | [14]
inactive: all other assays above

COC(C)(C)CC(C)=O
not listed: [1] | [7] | [10] | [14]
inactive: all other assays above

O=[N+]([O-])c1ccc(Nc2ccc(Nc3ccccc3)c(S(=O)(=O)O)c2)c([N+](=O)[O-])c1
not listed: [1] | [5] | [13]
inactive: all other assays above
